Sm TGR block – inhibitors of Schistosoma mansoni thioredoxin glutathione reductase | Q962Y6 | purified TGR, DTNB reduction, TNB absorbance 405 nm | Potency, µM (series often up to 114 µM), for the others: at the highest dose activity change, negative = inhibition, usual class: inhibitors | 3% of 360,000 active | AID 485364; also: nearly all actives have a fitted effect of over 60% in size
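Kinetic colorimetric format: TGR-catalysed, NADPH-driven DTNB reduction monitored via TNB absorbance. Enzyme dispensed at 20 nM; compound exposure 15 min at room temperature before reaction start.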
AMA1 RON2 block – inhibitors of Plasmodium falciparum AMA1-RON2 interaction. 0.2% of 360,000 active. Potency, µM (highest dose often 58.2 µM), for the others: top-dose activity change, negative = inhibition, hits mostly inhibitors. AlphaScreen AMA1-biotinylated RON2 peptide binding;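 also: 0% = vehicle wells and -100% = peptide control; nearly all actives have a fitted effect of over 45% in size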
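AMA1 (3D7) with his tag at 25 nM final met compounds first, then biotinylated RON2 peptide at 25 nM; detection used donor plus acceptor beads, 10 µg/mL apiece, read by AlphaScreen after 30 min at room temperature.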
RE007 growth inh – less growth of the S. pombe RE007 Vpr strain; S. pombe RE007 Vpr strain, BacTiter-Glo ATP luminescence, 24 h; Potency, µM (top dose mostly 92.2 µM), for the others: at the highest dose activity change, negative = less growth, actives largely listed as inhibitors; 0.21% of 360,000 active; AID 651644; active = well fitted falling curve with a large enough effect; inconclusive = small, poorly fitted or top-dose-only effect; inactive = no such curve, though single readings can be large or run the other way; also: nearly all actives have a fitted effect of over 50% in size
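Fission yeast RE007 carrying one integrated HIV-1 vpr copy, seeded at OD 0.01 in PMG+AL medium with 23 nL pinned compound. Grown 24 h at 30 degrees; viability read by BacTiter-Glo luminescence after 5 min.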
LmPK inh – inhibitors of Leishmania mexicana pyruvate kinase. Q27686. purified LmPK, Kinase-Glo ATP luminescence, 1 h. Potency, µM (titrated, usually from 57.5 µM), for inactives: at the highest dose activity change, negative = inhibition, most hits filed as inhibitors. 0.37% of 290,000 active. AID 1721
Target sequence (Q27686 whole entry, looked up): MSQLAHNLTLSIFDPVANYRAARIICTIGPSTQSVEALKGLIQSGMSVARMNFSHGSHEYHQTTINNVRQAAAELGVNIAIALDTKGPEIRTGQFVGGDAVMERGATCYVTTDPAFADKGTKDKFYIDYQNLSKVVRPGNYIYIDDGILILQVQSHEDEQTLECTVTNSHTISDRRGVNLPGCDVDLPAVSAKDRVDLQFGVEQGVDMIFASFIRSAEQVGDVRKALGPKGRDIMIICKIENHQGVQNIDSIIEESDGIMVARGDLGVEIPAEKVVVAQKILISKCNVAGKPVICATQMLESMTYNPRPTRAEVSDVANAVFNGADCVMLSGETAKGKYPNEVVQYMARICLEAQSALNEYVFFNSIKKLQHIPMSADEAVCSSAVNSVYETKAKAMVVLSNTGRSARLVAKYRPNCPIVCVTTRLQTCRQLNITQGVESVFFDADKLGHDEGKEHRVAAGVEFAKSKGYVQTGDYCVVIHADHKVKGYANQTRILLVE
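In 50 mM imidazole pH 7.2 with 7 mM MgCl2, LmPK (0.1 nM) turned over PEP (0.5 mM) and ADP (0.1 mM) for 1 h at room temperature. Luciferase read-out of ATP.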
Tb PYK inh – T. brucei pyruvate kinase inhibition. Potency, µM (highest dose often 76.8 µM), for the others: at the highest dose activity, negative = inhibition, most hits filed as inhibitors. AID 624173. Q57TT1. TbPYK enzyme, Kinase-Glo Plus ATP luminescence, 45 min. 0.12% of 410,000 active; also: nearly all actives have a fitted effect of over 50% in size
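Glycolytic pyruvate kinase of T. brucei was incubated with substrate, test compound and 130 uM ADP for 45 minutes at room temperature. Luminescent Kinase-Glo Plus signal was measured after 10 minutes.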
Numbers without * were called inactive; ? = inconclusive; / = no result shown; ! = a repeat was not active; [ ] = remark or other dose. Compounds with a hit are over-represented: about 3.2% of the library has one in this group of screens. Unless noted, calls follow the shape of the dose curve; as a rule, active = well fitted curve in the direction sought with a large enough effect; inconclusive = small, poorly fitted or top-dose-only effect, or another doubt; inactive = no such curve, though single readings can be large; an effect the other way counts as inactive or inconclusive. Unless noted, % is scaled to controls: 0 for no effect and ±100 for the full control effect; potency is read from the fitted curve at half-maximal effect.

SMILES	Sm TGR block	AMA1 RON2 block	RE007 growth inh	LmPK inh	Tb PYK inh
COc1cc(OC)cc(C(=O)Nc2ccc(-n3cnnn3)c(C)c2)c1	9.5%	0.4%	-24.2%	14.1µM*	-16.9%
CSc1oc(-c2ccco2)nc1S(=O)(=O)c1ccc(Br)cc1	50.1µM*	-10.9%	-8.1%	4.6%	-10.7%
CCCCc1nc2c(c3c1C[C@H](C)OC3)CN(C(=O)Cc1cccs1)CC2	/	/	/	-6.3%[11.5 µM]	/
O=C(O)CSc1nnc(-c2cccs2)n1-c1ccc(Cl)cc1	3.9%	0.9%	-4.8%	?	?
O=C(NCCc1ccccc1)c1ccc(CS(=O)Cc2ccc(Cl)cc2)o1 (centres undefined)	35.5µM*!	0.0%	16.1%	-0.2%	0.0%
CCOc1ccc(C(=O)CC(Sc2ccc(C)cc2)C(=O)O)cc1 (centres undefined)	3.16µM*	-1.9%	-0.2%	2.2%	-6.5%
CCOc1ccc(-c2nc3c(C#N)c[nH]n3c2NC2CCCC2)cc1	0.0%	/	/	/	-3.7%
O=C(COC(=O)c1cc(-c2ccco2)nc2ccccc12)NCc1ccc2c(c1)OCO2	8.91µM*	-7.4%	5.3%	3.9%	-6.1%
O=C(Nc1c(C(=O)N2CCN(c3ccccc3)CC2)oc2ccccc12)c1ccc(Br)o1	-1.9%	/	/	/	-0.9%
Cc1ccc(N2C(=O)CC(Sc3nc(C)cc(C)n3)C2=O)cc1 (centres undefined)	-46.3%	0.0%	4.0%	-1.0%	2.5%
COc1ccc(-n2sc3ccccc3c2=O)cc1	/	-2.7%	-86.9%	/	11.2µM*
CCOC(=O)c1c(-c2ccccc2)csc1NC(=O)c1nc(S(=O)(=O)CC)ncc1Cl	2µM*	/	/	/	0.0%
Fc1ccccc1-c1nc(-c2ccccc2)no1	-20.0%	4.3%	?	11.2µM*	-11.8%
CCN(CC)C(=O)CSc1nnc(-c2ccco2)n1Cc1ccco1	50.1µM*	4.7%	-7.8%	8.2%	-17.0%
O=C(O)c1ccccc1NCN1C(=O)C2CC=C(Cl)CC2C1=O (centres undefined)	3.0%	7.3%	34.0%	2.7%	-3.1%
CCOc1ccc2nc(N3CCCC(C(=O)Nc4ccc(OC)cc4)C3)sc2c1 (centres undefined)	-3.1%	/	/	/	4.0%
COc1ccc(/C=C2/C(=O)NC(=S)N(C3CC3)C2=O)cc1CN1C(=O)c2ccccc2C1=O	11.2µM*	-3.4%	-3.0%	16.6%	?
COc1ccc(C(=O)Nc2ccc(N3CCN(C)CC3)cc2)cc1[N+](=O)[O-]	8.4%	-4.5%	-3.7%	0.1%	4.6%
COc1ccccc1N1CCN(Cc2cc3c(cc2Br)OCCO3)CC1	13.8%	?	-16.0%	-4.6%	-4.1%
Cc1nnc(NC(=O)CSc2nc3[nH]ncc3c(=O)[nH]2)s1	44.7µM*	24.9%	-11.2%	-8.0%	0.6%
O=C(Nc1ccc2ccccc2c1)c1onc2c1CCCC2	-26.2%	20.5%	3.55µM*	-11.7%	-0.6%
COc1ccc(-c2nc3ccccc3o2)cc1NC(=O)c1ccc(-c2ccc(Br)cc2)o1	-25.4%	/	/	/	-8.9%
COc1cc2c(cc1OC)CN(C(=O)c1ccc([N+](=O)[O-])o1)CC2	28.2µM*	-2.5%	-6.8%	7.0%	-18.4%
Oc1cccc(/C=N/N2CCCCC2)c1O	?	13.5%	-19.0%	-8.8%	-1.9%
COc1cccc(N2CCN(c3ncc4c(n3)CCN(Cc3ccc(Br)cc3)C4)CC2)c1	3.0%	/	/	/	-0.7%
SMILES	Sm TGR block	AMA1 RON2 block	RE007 growth inh	LmPK inh	Tb PYK inh
O=C(NCc1ccc(Cl)cc1)C1CCN(S(=O)(=O)Cc2ccccc2)CC1	-15.7%	/	/	/	-14.8%
O=C(NC(=S)Nc1cccc2ncccc12)c1cccs1	3.98µM*	-5.9%	-26.8%	2.9%	2.5%
Cc1cccc(-c2nc(S(=O)(=O)c3ccccc3)c(N3CCN(c4ccccc4)CC3)o2)c1	-3.2%	/	/	/	1.4%
CCCS(=O)(=O)c1c(S(=O)(=O)CCC)c2c(C)cccn2c1C(=O)OC	10µM*	-5.7%	2.6%	-6.9%	-10.0%
CCOC(=O)c1ccc(NC(=O)CC2C(=O)N(c3cccc(OC)c3)C(=O)N2Cc2cccnc2)cc1 (centres undefined)	8.3%	/	/	/	1.2%
COc1ccc2[nH]c3c(=O)n(CCCCC(=O)N4CCCC4)c(=S)[nH]c3c2c1	5.2%	44.4%	-5.6%	2µM*	?
C[C@@H]1C[C@H](O)c2cc(Cl)ccc2N1	39.8µM*	-3.8%	6.2%	-1.6%	-3.7%
CCc1cc2ccc(C)cc2nc1SCC(=O)N1CCN(C(=O)c2ccco2)CC1	39.8µM*	8.4%	-3.0%	-7.1%	-4.4%
CCOc1ccc(N2C(=O)C3CC(C)=C(C)CC3C2=O)c([N+](=O)[O-])c1 (centres undefined)	20µM*	-7.8%	-16.5%	-4.1%	-4.8%
COc1ccc(NC(=O)CSc2ccc(-c3ccco3)nn2)cc1	14.1µM*	-8.1%	17.2%	-0.6%	-3.7%
Cc1cc(-c2onc(C)c2C(=O)N/N=C/c2ccccc2)no1	0.0%	-1.0%	-5.5%	1.8%	0.5%
O=C(CC(Sc1ccc(Br)cc1)C(=O)O)c1ccc(F)cc1 (centres undefined)	0.631µM*	32.1%	-9.1%	-0.2%	-20.5%
Cc1cccc(C(=O)Nc2cccc(C(=O)OCc3cc(=O)n4ccsc4n3)c2)c1	1.5%	/	/	/	-0.7%
CCOC(=O)/C(C#N)=C(/C)c1ccc(OC)cc1	-25.5%	26.5%	6.2%	5.6%	2.0%
Cc1oc(/N=C/c2ccc(O)cc2O)c(C#N)c1C	50.1µM*	3.3%	-9.2%	-0.7%	-10.8%
Cc1ccc(-c2nc(CS(=O)(=O)CC(=O)NC3CC3)c(C)o2)cc1	31.6µM*	-5.2%	-5.1%	-0.1%	-4.8%
CCOC(=O)c1c(-c2ccc(C)o2)csc1NC(=O)CN(C)CC(=O)Nc1ccc(C)cc1	?	64.9%	-8.4%	-2.2%	-5.9%
O=C(NC(N1CCCC1)C(Cl)(Cl)Cl)c1ccccc1 (centres undefined)	3.55µM*	0.8%	-4.0%	0.1%	2.3%
CC(=O)N1N=C(c2ccco2)CC1c1cccs1 (centres undefined)	44.7µM*	-2.9%	1.8%	3.0%	-1.7%
COc1ccc(N2C(N)=C(C#N)C(c3cccnc3)C3=C2CC(C)(C)CC3=O)cc1 (centres undefined)	10µM*	29.8%	4.0%	-0.8%	-13.1%
O=C1NC(=O)C(=Cc2ccc(N3CCN(C(=O)c4ccccc4)CC3)c([N+](=O)[O-])c2)C(=O)N1	11.2µM*	-4.7%	-3.4%	16.8%	?
CCn1c(C(=O)NCc2ccccc2)cc2sc(Cl)cc21	2.7%	/	/	/	-14.8%
CCc1ccc(NC(=O)C2CCCN(S(=O)(=O)c3c(C)noc3/C=C/N(C)C)C2)cc1 (centres undefined)	0.0%	/	/	/	1.5%
